Compounds with a hit are over-represented: about 11% of the library has one in this group of screens.
JMJD2A Tudor: qHTS Assay for Inhibitors of JMJD2A-Tudor Domain. Lysine-specific demethylase 4A (Homo sapiens), O75164. AlphaScreen JMJD2A-Tudor / H3K4me3 peptide binding. Potency, µM (series often up to 114 µM), inactives show at the top dose activity change, negative = inhibition, usual class: inhibitors. hit rate 4.4% among 390,000; also: potency is read from the fitted curve at half-maximal effect; % is scaled to controls: 0 for no effect and ±100 for the full control effect; nearly all actives have a fitted effect of over 50% in size
HP1b chromo inh: HTS for Inhibitors of HP1-beta Chromodomain Interactions with Methylated Histone Tails. Chromobox protein homolog 1 (Homo sapiens), P83916. AlphaScreen HP1-beta / biotin-H3K9me3 peptide binding. Potency, µM (doses to about 114 µM), for the others: top-dose activity change, negative = inhibition, most hits filed as inhibitors. hit rate 0.56% among 390,000. AID 540317, 2011; also: potency is read from the fitted curve at half-maximal effect; nearly all actives have a fitted effect of over 70% in size
Target sequence (P83916 whole entry, looked up): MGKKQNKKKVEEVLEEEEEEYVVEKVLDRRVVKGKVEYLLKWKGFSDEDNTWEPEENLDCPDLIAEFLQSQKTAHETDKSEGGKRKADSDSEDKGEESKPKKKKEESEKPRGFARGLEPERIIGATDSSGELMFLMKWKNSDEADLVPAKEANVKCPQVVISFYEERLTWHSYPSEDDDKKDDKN
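AlphaScreen: HP1-beta (50 nM) preformed 30 min with biotin-H3(1-18)K9me3 peptide (50 nM) in PBS pH 7.4, 0.01% Tween-20. Compound added for 30 min at RT, then streptavidin donor/nickel chelate acceptor beads (10 ug/mL) for 30 min.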
L3MBTL1 block: qHTS Assay for the Inhibitors of L3MBTL1. hit rate 0.66% among 230,000. Lethal(3)malignant brain tumor-like protein 1 (Homo sapiens), Q9Y468. AlphaScreen L3MBTL1–H3K9me1 peptide binding. Potency, µM (titrated, usually from 57.1 µM), for the others: at the top dose activity, negative = inhibition, hits mostly inhibitors; also: potency is read from the fitted curve at half-maximal effect; % is scaled to controls: 0 for no effect and ±100 for the full control effect; nearly all actives have a fitted effect of over 60% in size
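Displacement of a biotinylated histone H3(1-15) peptide monomethylated at Lys9 (75 nM) from L3MBTL1 (50 nM) was measured by AlphaScreen after a 30 min room-temperature compound incubation; cefsulodin titration served as intraplate control.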
G9a inh: qHTS Assay for Inhibitors of Histone Lysine Methyltransferase G9a; Histone-lysine N-methyltransferase EHMT2 (Homo sapiens), Q96KQ7; Potency, µM (top dose mostly 102 µM), inactives show top-dose activity, negative = inhibition, most hits filed as inhibitors; hit rate 8.8% among 350,000; AID 504332, 2011; G9a H3K9 monomethylation, AlphaScreen, 2 h; also: potency is read from the fitted curve at half-maximal effect; % is scaled to controls: 0 for no effect and ±100 for the full control effect; nearly all actives have a fitted effect of over 75% in size
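Readings reflect AlphaScreen signal from monomethyl-H3K9 antibody detection. HMT at 20 nM; substrate b-H3K9 500 nM; cofactor SAM 20 uM; 2 h RT reaction; compounds tested as titrations in qHTS with 15 min preincubation.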
PI5P4K alpha inh: qHTS for Inhibitors of phosphatidylinositol 5-phosphate 4-kinase (PI5P4K); Phosphatidylinositol 5-phosphate 4-kinase type-2 alpha (Homo sapiens), P48426; PI5P4Kalpha enzyme, ADP-Glo luminescence, 60 min; hits give low values; max response, %; hit rate 1.2% among 330,000; AID 652105, 2013; active = max response of -50% or lower; inconclusive = between -30% and -50%; inactive = -30% or higher; also: value at the top dose of about 77 µM; % is scaled to controls: 0 for no effect and ±100 for the full control effect
Target sequence (P48426 whole entry, looked up): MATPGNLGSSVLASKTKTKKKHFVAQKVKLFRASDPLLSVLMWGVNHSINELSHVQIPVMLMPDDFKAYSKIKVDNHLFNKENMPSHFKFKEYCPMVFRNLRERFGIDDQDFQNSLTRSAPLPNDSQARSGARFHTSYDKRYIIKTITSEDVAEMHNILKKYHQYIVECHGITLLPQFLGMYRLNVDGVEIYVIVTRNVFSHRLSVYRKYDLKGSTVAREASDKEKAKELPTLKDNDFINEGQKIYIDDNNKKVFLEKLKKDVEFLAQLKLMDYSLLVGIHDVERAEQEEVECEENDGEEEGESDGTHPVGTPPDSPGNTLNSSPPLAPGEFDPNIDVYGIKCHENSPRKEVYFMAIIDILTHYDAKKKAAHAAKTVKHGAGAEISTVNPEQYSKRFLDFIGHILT
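PI5P4Kalpha ADP-Glo assay; 5 microM ATP final; 60 min RT reaction; HEPES pH 7.4/EGTA/CHAPS, 5% DMSO; controls lacking substrate or enzyme; luminescent end-point.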
BAZ2B inh: qHTS Assay for Inhibitors of BAZ2B; Bromodomain adjacent to zinc finger domain protein 2B (Homo sapiens), Q9UIF8; AlphaScreen BAZ2B-H3K14Ac peptide displacement; Potency, µM (titrated, usually from 114 µM), without a hit: at the highest dose activity change, negative = inhibition, actives largely listed as inhibitors; hit rate 4.4% among 360,000; also: potency is read from the fitted curve at half-maximal effect; % is scaled to controls: 0 for no effect and ±100 for the full control effect; nearly all actives have a fitted effect of over 60% in size
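BAZ2B 50 nM plus b-H3(5-23)K14Ac 50 nM, PBS pH 7.4/0.01% Tween-20, 30 min RT; compound added (max 110 uM), 30 min RT; streptavidin donor/Ni-chelate acceptor beads 10 ug/mL final, 20 min dark; AlphaScreen read.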
The depositor's hits bear a star; ? = inconclusive; nt = no result shown; [ ] = remark or other dose. Unless noted, calls follow the shape of the dose curve; as a rule, active = well fitted inhibition curve with a large enough effect; inconclusive = small, poorly fitted or top-dose-only effect; inactive = no such curve, though single readings can be large or run the other way.

SMILES	JMJD2A Tudor	HP1b chromo inh	L3MBTL1 block	G9a inh	PI5P4K alpha inh	BAZ2B inh
CC(=O)c1cccc(S(=O)(=O)NCCc2csc3nc(-c4ccc(F)cc4)nn23)c1	-22%	-9%	nt	-30%[59 µM]	nt	-12%
CCc1ccc2c(c1)NC(c1ccc(OC)cc1)=NC(c1ccncc1)=N2	50µM*	?	nt	-8%[59 µM]	nt	?
c1cn(C23CC4CC(CC(C4)C2)C3)cn1	-14%	18%	-3%	4%[12.7 µM]	-4	2%
Cc1ccc(C2/C(=C(\O)c3ccc4c(c3)OCCO4)C(=O)C(=O)N2CCCN(C)C)o1 (configuration not stated)	nt	nt	-1%	45µM*	nt	-33%
Cc1csc(=O)n1CCC(=O)OCC(=O)NCc1ccc(Cl)cc1Cl	-14%	10%	-4%	?	0	-29%
NC(=O)C1CCN(Cc2nc3cc(Cl)ccc3c(=O)[nH]2)CC1	-22%	2%	nt	7%[59 µM]	-22	5%
CCOc1ccc(NC(=O)C2CC(=O)N(c3ccc(C(C)C)cc3)C2)cc1 (configuration not stated)	-6%	30%	nt	-9%[59 µM]	nt	-8%
COc1cc(NS(=O)(=O)c2ccc(NS(=O)(=O)c3ccc(NC(C)=O)cc3)cc2)nc(OC)n1	3%	18%	nt	17%	-8	-27%
COc1cccc(NC(=O)c2cc3c(=O)n(C)c4ccccc4c3n2C)c1	-1%	29%	nt	2%[59 µM]	nt	0%
COc1ccccc1-c1cc(C(=O)Nc2sc3c(c2C#N)CCCC3)no1	-9%	?	nt	3.2µM*	nt	-10%
CN(C)S(=O)(=O)c1ccc(C(=O)NCc2ccc3[nH]c4c(c3c2)CCCC4)cc1	?	-10%	-11%	45µM*	6	?
Cc1ccc(Cn2c(C)c(CNC3CCCCC3)c(C(=O)O)c2C)cc1	-11%	34%	nt	10%[59 µM]	nt	-13%
CCn1c(-c2c(Cl)c(C)nn2C)n[nH]c1=S	20µM*	-2%	1%	11µM*	-4	-5%
CCOC(=O)c1ccc(NS(=O)C23CC4CC(CC(C4)C2)C3)cc1 (configuration not stated)	-28%	52%	7%	5µM*	nt	-4%
CN1CCN(NC(=O)CN2C(=O)/C(=C/c3c(Cl)cccc3Cl)SC2=S)CC1	?	20%	-10%	56µM*	-5	?
Cc1ccc(C(=O)N/C(=C/c2ccco2)C(=O)Nc2cccc(C(=O)O)c2)cc1	79µM*	2%	nt	nt	-53*	22%
COc1ccc(NC(=S)N(CCCN2CCCC2)Cc2cccn2Cc2ccc(Cl)cc2)cc1Cl	?	-9%	nt	28µM*	1	28µM*
N#Cc1c(N)n(-c2cccc(Cl)c2)c2nc3ccccc3nc12	-2%	20%	nt	4%[59 µM]	nt	0%
COc1ccccc1CN1CCNC(=O)C1CC(=O)NC1CCCCCC1 (configuration not stated)	-16%	34%	nt	16µM*	-11	-26%
CCC(Cc1ccccc1)NC(=O)CN(C)S(=O)(=O)c1ccc2c(c1)c(=O)n(C)c(=O)n2C (configuration not stated)	-8%	35%	nt	45µM*	9	9%
O=[N+]([O-])C1=CC=C2C(=NC3(CCCCC3)N2O)C1=NCCc1ccccc1	-13%[11.4 µM]	-22%	nt	7.1µM*	-9	-24%
O=C(Nc1ncn[nH]1)c1ccccc1O	-27%	42%	1%	0%[59 µM]	-12	79µM*
C[C@H](NC(=O)C1CC(=O)N(c2ccc3c(c2)OCO3)C1)C(=O)NC1CCCC1 (some centres not stated)	?	3%	nt	10%	-12	-14%[57.1 µM]
COc1ccc(N2CCN(C(c3cccc(OC)c3OC)c3nnnn3C3CCCC3)CC2)cc1 (configuration not stated)	45µM*	?	?	13µM*	3	40µM*
c1cc(C2CCN(Cc3nc(-c4ccc5c(c4)OCO5)no3)CC2)ccn1	79µM*	10%	-15%	3.5µM*	3	56µM*
SMILES	JMJD2A Tudor	HP1b chromo inh	L3MBTL1 block	G9a inh	PI5P4K alpha inh	BAZ2B inh
CS(=O)(=O)N1CCC2(CC1)CN(c1ncccn1)C2	nt	nt	nt	-4%[12.7 µM]	nt	nt
O=S(=O)(c1ccc2ccccc2c1)N1CCCCCC1	-4%[11.4 µM]	115%	48%	nt	0	-4%
CCCC1CC(C(=O)N[C@H](C(C)O)C2OC(SC)[C@@H](O)C(O)C2O)N(C)C1 (some centres not stated)	nt	nt	nt	-46%[2.33 µM]	nt	nt
COCCNc1ccnc(-c2ccccc2C(F)(F)F)n1	nt	nt	nt	-4%[0.501 µM]	nt	nt
CCOC(=O)c1c(NC(C)=O)sc2c1CCN(Cc1ccccc1)C2	-25%	23%	0%	nt	5	-3%
COc1ccc(-n2c(=O)c(-c3ccc(Cl)cc3)nc3cnc(N(C)C)nc32)cc1	nt	nt	nt	-17%[0.501 µM]	nt	nt
CC(=O)c1ccc(Nc2ncnc3c2oc2ccccc23)cc1	?	47%	5%	79µM*	5	?
CC(=O)Nc1ccc(NC(=O)C2CC(=O)N(Cc3ccccc3)C2)cc1 (configuration not stated)	-3%	33%	nt	31%[59 µM]	3	-11%
COc1ccc(NC(=O)/C(=C\c2ccco2)NC(=O)c2ccco2)cc1	-12%	-16%	nt	?	0	-3%
COc1ccc(OC)c(NC(=O)c2cn3c4c(ccc(Cl)c4c2=O)OC(C)C3)c1 (configuration not stated)	-6%	28%	nt	-4%[59 µM]	nt	-3%
CCCOc1ccc(NC(=O)CC2C(=O)N(c3ccc(C)cc3)C(=O)N2C2CCCC2)cc1 (configuration not stated)	-12%	17%	nt	-1%[59 µM]	nt	-11%
O=C1CC(c2ccco2)CC2=C1C(c1ccc(O)cc1)n1nc(C(F)(F)F)nc1N2 (configuration not stated)	56µM*	?	nt	nt	nt	nt
CCN(c1ccccc1)S(=O)(=O)c1c(-c2ccc(C)cc2)csc1C(=O)OC	-3%	3%	nt	33%[59 µM]	nt	16%
CCC(C(=O)Nc1cccc(C#N)c1)n1nc(-c2ccccc2)ccc1=O (configuration not stated)	-25%	24%	nt	-28%[59 µM]	nt	-5%
COC(=O)N1C(=O)[C@@](CC(C)C)(c2ccccc2)N1C(=O)OC	nt	nt	10%	50µM*	nt	-31%
O=C(Nc1c(C(=O)Nc2ccc(F)cc2)oc2ccccc12)c1ccccc1F	6%	58%	nt	17%[59 µM]	nt	1%
CN(C(=O)CSc1nnc(Nc2ccccc2)s1)c1c(N)n(Cc2ccccc2)c(=O)[nH]c1=O	-15%[11.4 µM]	-9%	nt	?	-21	-2%
CC1(C)Cc2c(sc(NC(=O)C(=O)N3CCCC3)c2C#N)CO1	?	4%	nt	28µM*	-13	-33%
Cc1cccc(C(C)(C)C)c1OCCn1ccnc1	1.3µM*	50µM*	-4%	18µM*	3	79µM*
